# Source: PubChem BioAssay (NCI)
# Compounds without any hit were thinned out: in the full panel of roughly 83,000, 20% have a hit.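 Activity criterion: percent growth below 10, measured after cells in 96-well plates were exposed to a single compound concentration for 48 hours.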 A number with no mark means an inactive call. Activity calls are given as the source filed them.
# Assays:
# Assay in all cases: NCI-60 one-dose screen, 48 h (100 = growth as untreated, 0 = no growth, -100 = all killed)
# NCI-H23 lung = conditions: 10 µM unless noted
# NCI-H226 lung = conditions: 10 µM unless noted
# NCI-H322M lung = conditions: 10 µM unless noted
# HOP-62 NSCLC = conditions: 10 µM unless noted
# NCI-H460 lung = conditions: 10 µM unless noted
# HOP-92 NSCLC = conditions: 10 µM
# NCI-H522 lung = conditions: 10 µM unless noted
# A549/ATCC NSCLC = conditions: 10 µM unless noted
# 786-0 renal = conditions: 10 µM unless noted
# COLO 205 colon = conditions: 10 µM unless noted
# DU-145 prostate = conditions: 10 µM unless noted
# K-562 leukemia = conditions: 10 µM unless noted
# MALME-3M melanoma = conditions: 10 µM unless noted
# MDA-MB-231 breast = conditions: 10 µM unless noted
# SF-268 CNS = conditions: 10 µM unless noted
# SF-295 CNS = conditions: 10 µM unless noted
# SF-539 CNS = conditions: 10 µM unless noted
# UACC-257 melanoma = conditions: 10 µM unless noted
SMILES,growth (NCI-H23 lung),growth (NCI-H226 lung),growth (NCI-H322M lung),growth (HOP-62 NSCLC),growth (NCI-H460 lung),growth (HOP-92 NSCLC),growth (NCI-H522 lung),growth (A549/ATCC NSCLC),growth (786-0 renal),growth (COLO 205 colon),growth (DU-145 prostate),growth (K-562 leukemia),growth (MALME-3M melanoma),growth (MDA-MB-231 breast),growth (SF-268 CNS),growth (SF-295 CNS),growth (SF-539 CNS),growth (UACC-257 melanoma)
CCCCCc1ccc(S(=O)(=O)Nc2cccc(-c3csc(NCCN4CCN(C)CC4)n3)c2)cc1,84%,96.7%,82.9%,89.4%,-9.25% (active),71.2%,90.2%,72.6%,60.3%,22.2%,74.3%,0.356% (active),-36.7% (active),64.3%,80.9%,107%,76.4%,38.1%
CC(C)C[C@@H]1N[C@@]2(C(=O)Nc3ccccc32)[C@@H](c2ccc(F)cc2)[C@@H]1C(=O)c1ccc(O)cc1,91.6%,92.7%,99.1%,88.9%,101%,74.3%,79.6%,85.1%,93.2%,110%,102%,89.7%,84.3%,82.4%,88.7%,100%,93.3%,112%
COc1ccc(Oc2ccc(/C=N/NC(=O)CSc3nc4ccccc4c(=O)n3-c3ccc(Cl)cc3)cc2)cc1,41.6%,79.7%,84.7%,73.3%,11.2%,77.3%,51.3%,47%,25.2%,72.8%,49.2%,58.4%,63.9%,46.7%,57.9%,67.7%,32.2%,94.7%
COc1ccc(Cn2cc3c(c2-c2cc(OC)c(OC)c(OC)c2)CCc2c(CN4CCCC4)noc2-3)cc1,7.29% (active),61.7%,51.8%,33.8%,9.59% (active),75.5%,28.2%,25.8%,47.9%,8.39% (active),22.7%,14%,19%,36.7%,46.5%,12.1%,0.316% (active),77%
N/C(=N\C(N)=N\c1nc2ccccc2s1)c1ccc(C(F)(F)F)cc1,39%,69.6%,100%,91%,22.6%,82.1%,88.1%,6.31% (active),93%,119%,80.1%,76.6%,101%,84.5%,74.3%,69%,98.7%,115%
c1ccc(C(c2nc3ncncc3[nH]2)N2CSc3nc4ccccc4n3C2)cc1 (stereo not drawn),107%,98.7%,106%,96.6%,107%,91.5%,98.2%,107%,101%,110%,110%,96.5%,81.1%,98.9%,98.1%,101%,95.3%,104%
Cn1ccnc1C(=O)/C=C/c1ccc(CNC(=O)c2c(F)c(F)c(F)c(F)c2F)cc1,52.5%,69.5%,81%,66.5%,7.14% (active),117%,32.1%,70.4%,28%,102%,17.7%,21.1%,97%,30.3%,29.4%,90.4%,2.82% (active),77%
O=C(NNc1nc2cc(F)c(F)cc2n2cccc12)c1cnccn1,34.5%,45.1%,35%,24.8%,7.99% (active),36.4%,13.4%,24.1%,30.6%,11.9%,32.7%,15.5%,49.7%,44%,32.5%,11.1%,19.9%,17.5%
CC(=O)C1=C(C)NC(NN)=NC1c1cccc(Cl)c1 (stereo not drawn),99.9%,103%,96.7%,99.2%,112%,99.9%,97.9%,110%,104%,114%,114%,100%,104%,96.6%,103%,104%,98.6%,113%
CCOC(=O)C(=O)CC(=O)N1C(=S)NC(=O)C1CC(C)C (stereo not drawn),88.3%,99.1%,96.8%,101%,110%,99.6%,100%,103%,96.1%,107%,108%,107%,101%,101%,94.8%,102%,96.1%,102%
COc1ccccc1-n1cc(C#N)c(N)c1C(=O)c1ccc(Cl)cc1,90.8%,97.7%,103%,87.7%,87.8%,101%,22.4%,94.6%,104%,86.8%,93.8%,20.8%,59.5%,68.2%,85.2%,78.8%,91.8%,87.5%
COc1ccc2c(c1)c(CC(=O)[Se]CCC#N)c(C)n2C(=O)c1ccc(Cl)cc1,3.36% (active),-53.6% (active),-3.57% (active),-48.1% (active),1.16% (active),-67.8% (active),-8.61% (active),2.64% (active),-45.3% (active),88.4%,6.8% (active),21.2%,-68.3% (active),-13.8% (active),-30.7% (active),-82.9% (active),-63.9% (active),6.66% (active)
O=C(O)c1ccc(-n2cc(CNc3cc(F)c(F)c(F)c3)c(-c3cccc(F)c3)n2)cc1,84.9%,93.9%,97.2%,114%,98.8%,104%,91.5%,77.2%,112%,126%,101%,84.3%,67.2%,94.4%,106%,37.1%,97.1%,95.1%
CCC(CC)N1C(=O)/C(=c2\sc3n(c2=O)NC2C(N=3)N(CC)C(=O)N2CC)c2ccccc21 (stereo not drawn),44.1%,79.1%,80.6%,73.2%,27.5%,120%,62.7%,57.6%,72.7%,37.8%,52%,26%,65.2%,53.2%,63.4%,20.3%,25.2%,86.1%
COc1ccc(NC(=O)Nc2ccc3c(ccn3C(=O)c3cccc(F)c3)c2)cc1,72.5%,69.2%,95.1%,91%,31.7%,71.6%,78.6%,53.9%,58.2%,104%,84.5%,86.1%,34.2%,78.6%,85.3%,90.4%,52%,84.2%
Cc1ccc(NC(=S)NNC(=S)Nc2ccc(C)cc2)cc1,95.2%,103%,96.7%,97.8%,112%,93.1%,93.4%,105%,89.6%,115%,106%,96.6%,103%,106%,108%,102%,110%,117%
